Source: PubChem BioAssay
SARS PLpro yeast: inhibitors of SARS-CoV papain-like protease in yeast. S. cerevisiae expressing SARS-CoV PLpro, growth rescue. AID 485353. 330,000 tested, 0.19% active. Potency, µM (doses to about 32.9 µM), without a hit: at the top dose activity, positive = growth rescue, actives largely listed as activators; calls by dose curve; also: potency is read from the fitted curve at half-maximal effect; 0% is about no effect; nearly all actives have a fitted effect of over 55% in size
Cycloheximide cs: affects cycloheximide protein synthesis inhibition readout, counter-screen; cell reporter, cycloheximide protein synthesis inhibition counterscreen; max response, %; 300,000 tested, 12% active; AID 2314; in the data active = max response mostly above about 13%, no sharp cut-off; inactive = mostly below about 14%; also: read at 38.3 µM for the half of the compounds with a filed dose; 0% is about no effect
AMA1 RON2 block: inhibitors of Plasmodium falciparum AMA1-RON2 interaction | AlphaScreen AMA1-biotinylated RON2 peptide binding | AID 720542 | Potency, µM (series often up to 58.2 µM), without a hit: top-dose activity change, negative = inhibition, most hits filed as inhibitors | 360,000 tested, 0.2% active;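 also: potency is read from the fitted curve at half-maximal effect; 0% = vehicle wells and -100% = peptide control; nearly all actives have a fitted effect of over 45% in size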
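AMA1 (3D7) with his tag at 25 nM final met compounds first, then biotinylated RON2 peptide at 25 nM; detection used donor plus acceptor beads, 10 µg/mL apiece, read by AlphaScreen after 30 min at room temperature.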
Shiga inhibitor: blocks Shiga toxin action in Vero cells | AID 2315 | 290,000 tested, 9.2% active | inhibition, % at 38.7 µM | Vero cells, Shiga toxin protein synthesis inhibition reporter; in the data active = inhibition mostly above about 28%, no sharp cut-off; inactive = mostly below about 43%; also: 0% is about no effect
Pf growth 48h: inhibits P. falciparum growth in the first generation, 48 h; 310,000 tested, 5.9% active; Potency, µM (series often up to 28.7 µM), for inactives: top-dose activity change, negative = inhibition, actives largely listed as inhibitors; AID 504832; P. falciparum luciferase growth in erythrocytes, 48 h; also: potency is read from the fitted curve at half-maximal effect; % is scaled to controls: 0 for no effect and ±100 for the full control effect
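Luciferase-expressing P. falciparum in infected erythrocytes (2% hematocrit, 0.1% parasitemia final) in RPMI 1640/0.5% Albumax were exposed to compound for 48 hours at 37 C, 5% CO2; growth read as luminescence.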
Pf growth 96h: P. falciparum growth inhibition at 96 hours; 320,000 tested, 6.9% active; P. falciparum luciferase reporter growth, 96 h; AID 504834; Potency, µM (series often up to 28.7 µM), for inactives: at the highest dose activity change, negative = inhibition, actives largely listed as inhibitors; also: potency is read from the fitted curve at half-maximal effect; % is scaled to controls: 0 for no effect and ±100 for the full control effect
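Readout is luminescence from an integrated firefly luciferase in P. falciparum. Red cells, 2% hematocrit and 0.05% parasitemia final, were cultured with compound through two parasite generations (96 hours) at 37 C, 5% CO2.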
Numbers without * were called inactive; i = inactive; ? = inconclusive; · = no result given; [ ] = another dose, or the depositor's remark. Compounds with a hit are over-represented: about 19% of the library has one in this group of screens. Unless noted, calls follow the shape of the dose curve; as a rule, active = well fitted curve in the direction sought with a large enough effect; inconclusive = small, poorly fitted or top-dose-only effect, or another doubt; inactive = no such curve, though single readings can be large; an effect the other way counts as inactive or inconclusive.

SMILES | SARS PLpro yeast | Cycloheximide cs | AMA1 RON2 block | Shiga inhibitor | Pf growth 48h | Pf growth 96h
CC(=O)Nc1nc(C)c(-c2csc(Nc3cccc(C(C)=O)c3)n2)s1 | -3.6% | 12.7 | 14.9% | 8.5 | · | 6.9%
Cc1sccc1/C=N/NC(=O)c1ccco1 | -3.6% | 6.9 | -0.4% | -21.8 | -7.6% | ?
CCOC(=O)/C(C#N)=C\c1c(OCC)n(CC)c2ccccc12 | -24.8% | -3.8 | -23.5% | -8.9 | ? | 11.7µM*
O=C(Nc1cccc(Cl)c1)N1CCc2ccccc2C1 | -16.9% | 34.1* | 0.0% | 34.6* | 101.3% | ?
CCOc1ccc(NC(=O)CN(C)C(=O)C2CCN(C(=O)Nc3ccccc3)CC2)cc1OCC | · | · | 11.0% | · | · | ·
O=C(c1cccs1)N1CCC2(O)CCCCC2C1c1ccc(F)cc1 (stereo not given) | -6.1% | 1.0 | 10.0% | -9.9 | 7.6% | 41.0%
O=C(c1cc(-c2cccs2)on1)N1CCCc2ccccc21 | -16.8% | 38.9* | 4.8% | 73.4* | 1.6% | 17.4%
COC(=O)c1ccc(OCCCCN(C)Cc2ccccc2)cc1 | -0.4% | -3.2 | ? | · | 2.7% | -10.3%
O=S(=O)(c1ccc(N2CCCC2)cc1)C(F)(F)F | -1.0% | 28.1* | 3.9% | 71.8* | 21.0% | ·
Cc1cccc(/C(N)=N/OC(=O)c2cccc3ccccc23)c1 | -21.8% | 20.6* | · | 59.2* | -73.4% | 0.2%
CN(C)c1ccc(/C=C/c2nc3ccccc3c(=O)n2CCO)cc1 | 0.0% | 9.6 | 1.6% | 17.3 | ? | ?
Cn1nc(C(=O)N2CCN(C(c3ccccc3)c3ccccc3)CC2)c2ccccc2c1=O | -1.4% | -2.5 | 0.0% | -4.3 | 4.65µM* | 11.7µM*
O=C(Nc1ccccc1)C(=O)Nc1cccnc1 | -1.8% | 31.6* | -5.9% | 52.7* | 161.5% | 243.1%
CC(C)c1ccc(CN2CCC(Oc3ccc(C(=O)N4CCCC4)cc3)CC2)cc1 | -3.9% | -3.4 | -12.2% | -11.3 | 6.57µM* | -30.7%
Cc1cc(C=C2C(=O)NC(=S)NC2=O)c(C)n1C1CCCC1 | 0.0% | 43.4* | 9.0% | 70.7* | 10.1% | -8.2%
CCCn1cnc2scc(-c3ccc(C)c(C)c3)c2c1=O | -8.6% | -2.3 | 14.1% | -6.5 | 2.4% | 10.4µM*
COc1ccc(NC(=O)C2Cc3ccccc3CN2C(=O)c2ccco2)cc1 (stereo not given) | 0.2% | 20.5* | -5.3% | 43.2 | -0.6% | 4.8%
COc1ccc(OCC(=O)NNc2nc3ccccc3s2)cc1 | 0.4% | 43.6* | 34.9% | 76.5* | 20.4% | 29.1%
COc1ccc(NC(=O)c2sc3nc(C)nc(N4CCN(c5ccccn5)CC4)c3c2C)cc1Cl | -3.4% | -8.2 | -5.3% | -5.3 | 1.85µM* | -22.9%
COc1cc(C(C(=O)NC2CCCCC2)N(Cc2cccs2)C(=O)Cc2c[nH]c3ccccc23)cc(OC)c1OC (stereo not given) | -7.4% | 0.5 | -5.7% | -3.7 | 9.28µM* | 8.28µM*
Cn1c(N)c(C(=O)COC(=O)c2ccccc2C(=O)c2ccc(Cl)c([N+](=O)[O-])c2)c(=O)n(C)c1=O | 1.4% | · | -2.5% | · | · | ·
CC1=C(C(=O)Nc2cccc(C(=O)NCc3ccccc3C)c2)SCCO1 | 1.5% | 6.8 | 3.6% | -5.3 | ? | -0.4%
COC(=O)c1ccc(CO/N=C/c2ccccc2OC)cc1 | -1.5% | 6.1 | 53.1% | 13.0 | 33.9% | 33.8%
COc1cc(/C=N\NC(=O)c2ccc(-c3ccccc3)cc2)ccc1OCC(N)=O | 8.8% | -1.8 | -5.4% | 0.7 | -7.0% | -6.4%
COC(=O)c1cc(C(=O)OC)cc(-n2c(C)cc(C(=O)CC#N)c2C)c1 | · | -2.5 | 13.2% | -1.1 | 10.4µM* | ·
SMILES | SARS PLpro yeast | Cycloheximide cs | AMA1 RON2 block | Shiga inhibitor | Pf growth 48h | Pf growth 96h
COc1ccc(C(C)NC(=O)C2CCN(CCOc3ccc(Cl)cc3Cl)CC2)cc1OC (stereo not given) | · | · | 42.6% | · | · | ·
CCc1nnc(NC(=O)c2cc3ccccc3oc2=O)s1 | -3.2% | 10.7* | 8.7% | -2.7 | 0.3% | ·
Cc1ccc(-n2nc(C)c3c2OC(N)=C(C#N)C3c2ccoc2)cc1 (stereo not given) | 4.9% | 24.8* | -6.1% | 52.4 | · | ·
O=C(CC(Nc1ccc(F)cc1)C(=O)O)c1ccccc1 (stereo not given) | -7.6% | 37.1* | -0.5% | 41.1* | 203.9% | ·
Cc1ccc(-c2[nH]ncc2/C=N/n2c(COc3ccccc3C)nc3ccccc3c2=O)cc1 | 5.6% | 7.3 | 26.4% | 19.6 | ? | ?
Cc1nc(-c2cccc(NC(=O)c3ccco3)c2)cs1 | ? | 26.7* | 4.2% | 45.0 | ? | -21.8%
Cc1sc2ncnc(SCC(=O)N3c4ccccc4Sc4ccc(Cl)cc43)c2c1C | 0.7% | -3.4 | -0.9% | -13.6 | -9.9% | -19.1%
CC(C)C(NC(=O)c1ccc(Cl)c([N+](=O)[O-])c1)C(=O)NCc1ccccn1 (stereo not given) | -4.2% | · | 11.1% | · | · | ·
COc1cc(N)c2ncccc2c1Br | · | · | 11.2% | · | · | ·
CC1(c2ccccc2Cl)NC(=O)N(CC(=O)NCc2ccc3c(c2)OCO3)C1=O (stereo not given) | 1.8% | -3.8 | 14.7% | 0.8 | 27.2% | 26.2%
COC(=O)c1ccc(NCCC(=O)O)cc1 | 12.1% | -1.5 | 2.1% | -1.3 | 7.1% | -0.9%
O=C(/C=C/c1ccc2c(c1)OCCO2)N1CCN(c2ccc(F)cc2)CC1 | -1.5% | -1.2 | 2.5% | -12.0 | 0.0% | 42.7%
CN1CCCC(OC(=O)c2ccc(S(=O)(=O)N(C)C)cc2)C1 (stereo not given) | -0.5% | -1.6 | -8.5% | 11.9 | -20.3%[0.00184 µM] | 37.6%
CCN(CC)c1ccc([C@H]2[C@@H]3CCCC[C@]3(O)CCN2CC(=O)NCc2ccco2)cc1 | 0.3% | -2.9 | 9.1% | -6.8 | 10.4µM* | ?
Cn1c(SCC(=O)Nc2ccc(F)cc2)nnc1C1CC1 | 5.1% | 14.7 | -3.1% | -12.5 | 10.5% | 4.8%
O=C1[C@H]2[C@@H](c3ccc(Cl)cc3)N3C(=O)N(c4cccc(Br)c4)C(=O)[C@@]3(Cc3ccc(Cl)cc3)[C@H]2C(=O)N1C1CCCCC1 | 3.8% | 2.6 | -9.3% | 13.9 | ? | 11.7µM*
O=C(NC(=S)Nc1ccccc1)c1cccs1 | -2.9% | 59.6* | 43.9% | 81.3* | 7.0% | -4.3%
NC(=O)c1cc2cc(Cc3ccccc3Cl)ccc2oc1=O | -1.1% | 6.5 | 2.4% | -16.8 | 1.9% | -0.5%
COc1ccc(CCNC(=O)c2cc3c(=O)n4ccccc4nc3n(CCCN3CCOCC3)c2=N)cc1OC | -3.4% | -6.4 | -16.2% | -8.7 | 2.33µM* | 2.08µM*
CCc1ccc(-c2cc(C(F)(F)F)n3nc(C(=O)Nc4c(C)nn(Cc5ccc(F)cc5)c4C)cc3n2)s1 | 10.0% | 11.9 | 10.8% | 8.2 | ? | 3.2%[5.75 µM]
CCOc1ccc(NC(=O)C/C(C)=N/NC(=O)COc2ccc(Br)cc2C)cc1 | -1.9% | -0.9 | 87.1% | -3.5 | 15.0% | -40.0%
Cc1ccc2nc(/C(C#N)=C/c3cn[nH]c3-c3ccc(F)cc3)[nH]c2c1 | 1.3% | 6.6 | 10.5% | 13.5 | ? | ?
Cc1c(NC(=O)C2Cc3ccccc3CN2C(=O)c2ccco2)c(=O)n(-c2ccccc2)n1C (stereo not given) | 9.0% | -3.7 | 14.5% | -6.6 | · | ·
O=C(CSc1cn[nH]n1)Nc1ccccc1C(=O)O | -5.7% | -0.8 | 5.1% | -2.0 | 7.0% | 21.6%
